Assay results reported in PubChem BioAssay AID641 (Vanderbilt High Throughput Screening Facility, 2007).
The campaign covered roughly 58,000 compounds. About 3,400 (5.9%) were called active. The sample as a whole holds a higher share of actives than the screen did. A number with no mark means an inactive call.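 Rule for the calls: active = luminescence count or its row- and column-corrected plate score outside the 99.7% band of the plate's sample wells, on either side; inactive = the rest.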 Where a SMILES comes first, the peptide text is derived from it. The star is where a group is joined. Bz = O=C(c1ccccc1)*

Each compound was assayed against D(1A) dopamine receptor (Homo sapiens) (UniProt P21728) (assay: D1 CRE-luciferase signal change, two-sided – cell-based, HEK293 D1, dopamine EC30, D1 allosteric modulator project, primary screen (AID 641)). Conditions: dopamine EC30 potentiation, at 10 µM, actives deviate in either direction.
Sequence of D(1A) dopamine receptor (Homo sapiens) (P21728 whole entry, looked up): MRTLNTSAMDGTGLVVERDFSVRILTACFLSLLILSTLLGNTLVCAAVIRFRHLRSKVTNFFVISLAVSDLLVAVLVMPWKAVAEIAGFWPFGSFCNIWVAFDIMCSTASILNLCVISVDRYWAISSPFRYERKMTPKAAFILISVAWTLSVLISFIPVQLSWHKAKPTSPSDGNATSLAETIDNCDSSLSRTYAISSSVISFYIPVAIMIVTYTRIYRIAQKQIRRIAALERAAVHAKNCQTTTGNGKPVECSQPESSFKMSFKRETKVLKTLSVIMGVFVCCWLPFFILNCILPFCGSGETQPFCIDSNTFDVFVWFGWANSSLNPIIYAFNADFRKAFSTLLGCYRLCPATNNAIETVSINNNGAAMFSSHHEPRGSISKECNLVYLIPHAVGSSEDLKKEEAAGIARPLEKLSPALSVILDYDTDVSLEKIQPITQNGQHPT

Going from CCC1CCCCN1C(=O)Nc1cccc(NC(=O)N2CCCCC2CC)c1 (configuration not stated) to COc1cccc2c(=O)n(CC(=O)N3CCCCCC3)ccc12, the B-score rises from 0.11 to 0.116.

Going from CCOCC(=O)NCc1ccc2c(c1)cc(C)n2C to CCOC(=O)N1CCC(NC(=O)COc2cc(=O)n(C)c3ccccc23)CC1, the B-score falls from 0.132 to 0.112.

Compared with Cc1noc(C)c1S(=O)(=O)N1CCCC(C(=O)Nc2nccs2)C1 (configuration not stated), CC(=O)Nc1ccc(S(=O)(=O)N2CCCC2C(=O)O)cc1 (configuration not stated) is higher in B-score: -0.254 for the first, -0.232 for the second.

Compared with CCOC(=O)c1ccccc1NC(=O)CC1Nc2ccccc2NC1=O (configuration not stated), COC(=O)c1ccccc1NC(=O)CSc1ccccn1 is higher in B-score: -0.897 for the first, 3.05 for the second.

First: COc1ccc(OC)c(N=Cc2c(O)[nH]c3ccccc23)c1
Second: COc1cc(N=Cc2c(O)[nH]c3ccccc23)cc(OC)c1OC
The B-score of the first is higher: 1.65 for the first, -1.15 for the second.

First: CN(C)Cc1c(O)ccc2occ(C(O)c3ccccc3)c12 (configuration not stated)
Second: CN(C)Cc1c(C#N)c2ccccc2n1C
The B-score of the first is higher: 0 for the first, -1.12 for the second.

Going from Cc1nnc(SCC(=O)NCCOc2ccc(Cl)cc2)n1-c1ccccc1 to COc1ccc(-n2nnc3c(=O)n(CC(=O)OCc4ccccc4)cnc32)cc1, the B-score falls from 0.122 to -0.218.

First: O=C(CCC(=O)OCC(F)(F)C(F)F)NCc1ccccc1
Second: CCCC(=O)N(CCc1ccccc1)Cc1nc2ccccc2c(=O)[nH]1
The B-score of the first is higher: 0.31 for the first, 0.0641 for the second.

Compared with FC(F)(F)c1nnc2sc(-c3ccco3)nn12, CCOC(=O)c1ccn(-c2nc(-c3ccco3)cc(C(F)(F)F)n2)n1 is lower in B-score: 0.0156 for the first, -0.161 for the second.

Compared with O=C(CSc1nc(-c2ccco2)cc(C(F)(F)F)n1)NCc1cccs1, O=C(CSc1nc(-c2ccco2)cc(C(F)(F)F)n1)N1CCc2ccccc2C1 is higher in B-score: 0.0388 for the first, 0.312 for the second.

Compared with C=CCc1cccc2cc(C(=O)N3CCN(C(=O)OCC)CC3)c(=O)oc12, CCOC(=O)N1CCN(Cc2nc3c(c(=O)n(C)c(=O)n3C)n2Cc2ccccc2)CC1 is higher in B-score: -0.147 for the first, -0.0843 for the second.

Going from CCOC(=O)Cn1c(=O)oc2cc(S(=O)(=O)N(C)Cc3ccco3)ccc21 to CCC(=O)N1CCc2cc(S(=O)(=O)NC(C(=O)N3CCc4ccccc4C3)C(C)C)ccc21 (configuration not stated), the B-score rises from 0.239 to 1.68.

Going from Cn1nnnc1SCC(=O)N1CCN(Cc2ccccc2)CC1 to CCc1c(O)nc(SCC(=O)N2CCCCC2)n(-c2ccccc2C)c1=O, the B-score falls from 0.031 to 0.0102.

Going from Cc1occc1C(=O)N1CCCc2ccccc21 to Cc1ccc2c(c1)N(CC(=O)N1CCCc3ccccc31)C(=O)C(C)O2 (configuration not stated), the B-score rises from 0.259 to 1.2.

Compared with Cc1ccc(C2c3c(oc4ccc(C)cc4c3=O)C(=O)N2CCCN2CCOCC2)cc1 (configuration not stated), Cc1ccc(N2C(=O)c3oc4ccccc4c(=O)c3C2c2cccnc2)nc1 (configuration not stated) is lower in B-score: 1.68 for the first, 0.194 for the second.

Going from Cc1ccc(S(=O)(=O)C(C#N)c2nc3ccccc3nc2N2CCCC2)cc1C (configuration not stated) to Cc1ccc(C)c(S(=O)(=O)n2cnc3ccccc32)c1, the B-score falls from 0.792 to 0.135.

Going from CC(C)(C)NC(=O)C(c1ccncc1)N(C(=O)CNC(=O)c1ccco1)c1ccc2c(c1)OCO2 (configuration not stated) to O=C(NCc1ccco1)c1nc(-c2ccccc2)n(-c2ccccc2)n1, the B-score falls from 1.5 to -1.33.

Compared with CCn1c2c(c3ccc(OC)cc31)CCCC2=O, CCOC(=O)c1[nH]c2ccc(OC)cc2c1NC(=O)N1CCOCC1 is higher in B-score: 0.923 for the first, 1.26 for the second.

Going from COc1ccc(CCN(C)CCN2C(=O)c3ccccc3C2=O)cc1OC to COc1ccc(CCNC(=O)C2CCCN(Cc3nc(-c4cccc(Cl)c4)oc3C)C2)cc1OC (configuration not stated), the B-score falls from 0.821 to 0.204.

First: COc1ccc(N2CCN(CCNC(=O)CCN3C(=O)COc4ccccc43)CC2)cc1
Second: CCCN1CCN(CCCNC(=O)CN2C(=O)COc3ccccc32)CC1
The B-score of the first is higher: -0.0397 for the first, -0.525 for the second.

Going from Cn1nc(-c2ccc(Cl)cc2)c2cc(C(=O)NCc3ccco3)sc21 to CCOc1ccccc1/C=c1\sc2nc(-c3ccco3)nn2c1=O, the B-score rises from -0.605 to -0.399.

First: COc1ccc(OCC(=O)N2CCOCC2)cc1
Second: CCOc1ccc(C(=O)Nc2cc(OC)ccc2OC)cc1
The B-score of the first is higher: 0.809 for the first, 0.0877 for the second.

Going from COc1ccc2[nH]c(=O)c(CN(CC3CCCO3)C(=O)Nc3ccccc3)cc2c1 (configuration not stated) to O=C(c1ccco1)N(Cc1nc2ccccc2c(=O)[nH]1)C1CCCC1, the B-score rises from -0.175 to -0.0551.

Going from Cc1cc(C(F)(F)F)nn1CC(=O)N1CCCC1 to O=C(C1CCN(CC2CCCCC2)CC1)N1CCCC1, the B-score falls from 0.971 to 0.0452.

Going from CCn1ncc(C2=NOC(C(=O)N3CCN(c4ccccc4)CC3)C2)c1C (configuration not stated) to O=C(c1ccco1)N1CCN(C(=O)C2CC(c3ccc(F)cc3)=NO2)CC1 (configuration not stated), the B-score rises from -0.447 to -0.404.

First: c1ccc(CCC2=NCCn3cccc32)cc1
Second: O=c1/c(=C/c2ccc(CNS(=O)(=O)c3ccccc3)o2)sc2n1CCN=2
The B-score of the first is lower: -0.434 for the first, -0.139 for the second.

Going from COC(=O)C1=CN(C)C=C(C(=O)OC)C1c1ccc(Cl)cc1Cl to COCCOC(=O)C1=C(C)NC(=O)NC1c1ccc(Cl)cc1 (configuration not stated), the B-score falls from 0.625 to -0.276.

Going from CCCc1nc(N2CCN(C)CC2)c2sc(=S)n(-c3ccccc3)c2n1 to O=C1c2cccc3cccc(c23)N1CN1CCN(c2ccccn2)CC1, the B-score falls from 0.374 to -2.84.

First: CC1(C)CC(=O)C=C(NCc2ccncc2)C1
Second: Cc1ccc(C(=O)Nc2nnc(-c3ccncc3)s2)o1
The B-score of the first is higher: 0.0608 for the first, -0.406 for the second.

First: OC(COc1cccc(OCC(O)CN2CCCC2)c1)CN1CCCC1 (configuration not stated)
Second: CCOC(=O)c1ccc(N2C(=O)CC(N3CCC(C(=O)OCC)CC3)C2=O)cc1 (configuration not stated)
The B-score of the first is lower: -0.368 for the first, -0.257 for the second.

Compared with COc1ccc(NC(=O)Nc2cccc3cccnc23)cc1, O=C(Oc1ccccc1)c1ccc2nccnc2c1 is higher in B-score: -0.391 for the first, 0.299 for the second.

Compared with O=C(CSc1nnnn1C1CCCC1)Nc1ccc2c(c1)OCCO2, Cn1c(SCC(=O)N2CCOCC2)nnc1-c1ccc(NC(=O)c2ccccc2F)cc1 is lower in B-score: -0.309 for the first, -0.459 for the second.

Going from COc1ccc(OC)c2sc(NC(=O)C3COc4ccccc4O3)nc12 (configuration not stated) to CCn1cc(C(=O)N2CC=C(c3ccccc3)CC2)c(=O)c2ccc(C)nc21, the B-score rises from 1.13 to 1.17.

Going from CNC(=O)c1c(NC(=O)c2ccc(S(=O)(=O)N3CCOCC3)cc2)sc2c1CCC2 to O=C(NC(Cc1ccccc1)C(=O)N1CCCC1C(=O)O)c1ccccc1 (stereo not drawn) (Bz-Phe-Pro-OH; configuration not given here), the B-score falls from 0.787 to 0.682.

Going from CC(C)c1nc(-c2ccccn2)no1 to c1csc(-c2nc(-c3ccncc3)no2)c1, the B-score rises from -0.397 to 2.02.

Going from O=C(c1cccs1)N(C(=O)c1cccs1)c1ccccn1 to Cc1cc(C(=O)COC(=O)c2cccs2)c(C)n1-c1c(C)n(C)n(-c2ccccc2)c1=O, the B-score falls from -0.339 to -1.48.

Going from O=C1C(C=NCC2CCCO2)=C(O)c2ccccc21 (configuration not stated) to Cc1ccc(S(=O)(=O)NCc2nc3ccccc3c(=O)n2N)cc1, the B-score rises from -0.132 to -0.0901.

First: COc1cccc(-n2cc3c(c2-c2ccccc2)c(=O)n(C)c(=O)n3C)c1
Second: C=CCn1c(N)c(S(=O)(=O)c2cccs2)c2nc3ccccc3nc21
The B-score of the first is higher: 0.281 for the first, -0.811 for the second.

Going from CCSc1nc2c(c(=O)[nH]1)C(c1cccnc1)C(C(=O)OC(C)C)=C(C)N2 (configuration not stated) to CCn1c(=N)c(C(=O)NCCCOC)cc2c(=O)n3cccc(C)c3nc21, the B-score falls from 0.843 to -0.055.

In the case of COC(=O)C(C)C1Sc2ccccc2NC1=O (configuration not stated), the B-score is reported as 4.51 (active).
COc1ccc(N=Cc2c(O)[nH]c3ccccc23)cc1OC was tested, and the B-score was -2.18 (active).
In the case of Cc1cc(C(F)(F)F)nn1-c1nc(-c2ccco2)cc(C(F)(F)F)n1, the B-score is reported as 9.17 (active).
With FC(F)(F)c1cc(-c2ccco2)nc(N2CCOCC2)n1 the B-score was 17 (active).
With CCc1cc(=O)oc2cc(OCC(=O)N3CCCc4ccccc43)ccc12 the B-score was 8.41 (active).
For COc1ccc(CCN(C)C(=O)C2CCCN(Cc3ccc(OC)c(OC)c3)C2)cc1OC (configuration not stated), the B-score was 5.3 (active).
In the case of O=C(CCN1C(=O)COc2ccccc21)NCCCN1CCN(c2ccc(F)cc2)CC1, the B-score is reported as -2.68 (active).
COc1cc(NC(=O)N2CCOCC2)cc(OC)c1 was tested, and the B-score was 4.92 (active).
CCn1ncc(C2=NOC(C(=O)Nc3ccccc3C(=O)OC)C2)c1C (configuration not stated) was tested, and the B-score was 13.2 (active).
In the case of CCCc1nc(-c2ccccc2O)n(-c2ccccc2)n1, the B-score is reported as 8.71 (active).
For OC(COc1cccc2ccccc12)CN1CCN(c2ccccn2)CC1 (configuration not stated), the B-score was -4.42 (active).
In the case of CCN(Cc1nc2ccccc2c(=O)[nH]1)Cc1cc(=O)oc2cc(C)c(C)cc12, the B-score is reported as -2.91 (active).
With CC(C)c1cc(C(=O)O)on1 the B-score was 3.98 (active).
In the case of c1ccc(-c2noc(-c3cccs3)n2)nc1, the B-score is reported as -6.15 (active).
With O=C(Oc1ccc(-c2nc(-c3ccccn3)no2)cc1)c1ccccc1 the B-score was -2.61 (active).
Cc1ccc(S(=O)(=O)c2c(N)n(C)c3nc4ccccc4nc23)cc1 was tested, and the B-score was 8.84 (active).
With CCOC(=O)/C=c1\s/c(=C\c2ccccc2OC)c(=O)n1CC(=O)N1CCOCC1 the B-score was 4.29 (active).
For CCn1cc(C(=O)NCc2ccc(OC)cc2OC)c(=O)c2ccc(C)nc21, the B-score was 5.55 (active).
CCn1c(=N)c(S(=O)(=O)c2ccc(F)cc2)cc2c(=O)n3ccccc3nc21 was tested, and the B-score was 4.93 (active).
